A selection: hits, their analogues and other compounds. The true share with any hit is near 1.2%.
RGS8-Gao reg = human RGS8-Galphao interaction regulation | P09471 | multiplexed bead flow cytometry, RGS8-Galphao binding; actives lie on both sides | response (percent of control binding), % at 10 µM | 0.34% of 220,000 active; in the data active = response below about 60% or above about 140%; inactive = in between;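 also: Galphao activated as the GDP aluminium fluoride complex binding bead-coupled RGS8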
Target sequence (P09471 whole entry, looked up): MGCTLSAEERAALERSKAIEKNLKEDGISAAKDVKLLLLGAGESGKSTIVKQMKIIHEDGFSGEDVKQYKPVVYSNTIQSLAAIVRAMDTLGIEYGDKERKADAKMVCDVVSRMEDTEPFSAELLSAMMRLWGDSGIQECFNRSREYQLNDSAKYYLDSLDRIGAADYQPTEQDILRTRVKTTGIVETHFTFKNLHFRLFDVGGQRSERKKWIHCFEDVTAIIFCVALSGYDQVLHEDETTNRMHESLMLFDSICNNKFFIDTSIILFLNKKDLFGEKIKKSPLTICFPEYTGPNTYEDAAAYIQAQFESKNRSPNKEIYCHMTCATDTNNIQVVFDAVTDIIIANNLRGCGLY
RGS7-Gao reg = regulators of human RGS7-Galphao interaction; 0.35% of 220,000 active; Multiplexed bead flow cytometry, RGS7-Galphao binding; actives lie on both sides; binding response (% of control), % at 10 µM; P09471; in the data active = binding response below about 49% or above about 150%; inconclusive = no clear call, values can overlap the other calls; inactive = in between;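 also: fluorescent Galphao held in activated GDP-AlF4 state binding bead-coupled RGS7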
RGS16-Gao = regulators of human RGS16-Galphao interaction. bead-based flow cytometry RGS16-Galphao binding, fluorescence; actives lie on both sides. AID 1441. 0.38% of 220,000 active. O15492+P09471. binding response (% of control), % at 10 µM;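 also: Galphao activated by GDP with aluminum fluoride before binding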
Avidin fluor = compound fluoresces at 488/530 nm on avidin beads. compound fluorescence 488/530 nm, flow cytometry; hits give high values. fluorescence (KMESF) at 10 µM. 0.38% of 220,000 active. AID 1775; in the data active = fluorescence above about 47
GSH fluor = GSH bead compound fluorescence profile; 0.25% of 190,000 active; GSH beads flow cytometry, compound fluorescence 488/530 nm; hits give high values; fluorescence (KMESF) at 10 µM; AID 1776; in the data active = fluorescence above about 89;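 also: glutathione beads carrying GST-tagged Bcl family fusion proteins plus one bare bead set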
RGS4-Gao reg = human RGS4-Galphao interaction regulation | P09471 | Multiplexed bead flow cytometry, RGS4-Galphao binding; actives lie on both sides | binding response (% of control), % at 10 µM | 0.33% of 220,000 active | AID 1415; in the data active = binding response below about 49% or above about 150%; inactive = in between;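 also: fluorescent Galphao activated with aluminum fluoride binding bead-coupled RGS4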
RGS4-Gao HTS = regulators of human RGS4-Galphao interaction | AID 1504 | multiplexed bead flow cytometry, RGS–Galpha-o binding | RGS4–Galpha-o binding response, % at 10 µM | 99% of 1,600 active | shares compounds with RGS16-Gao;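 also: fluorescently labeled Galpha-o bound to GDP with aluminium fluoride binding biotinylated RGS beads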
Target sequence (P09471 whole entry, looked up): as above
Target sequence (P49798 whole entry, looked up): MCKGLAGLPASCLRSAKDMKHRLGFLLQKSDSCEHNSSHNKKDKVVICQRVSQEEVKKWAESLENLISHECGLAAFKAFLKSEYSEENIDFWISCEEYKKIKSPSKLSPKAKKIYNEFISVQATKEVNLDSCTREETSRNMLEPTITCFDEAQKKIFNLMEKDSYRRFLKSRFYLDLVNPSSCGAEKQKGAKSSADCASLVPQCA
Biotin-avidin = interferes with biotinylated probe binding to avidin beads | shares compounds with RGS16-Gao | inhibition, % at 10 µM | streptavidin beads, fluorescein-biotin binding, flow cytometry | AID 1783 | 1,700 tested, under 10 active;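 active = inhibition above 50%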;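 also: median green fluorescence of gated singlet beads compared with DMSO control wells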
RGS8-Gao single = confirmation of regulators of human RGS8-Galphao interaction. shares compounds with RGS16-Gao. bead-based flow cytometry RGS8-Galphao binding, fluorescence; actives lie on both sides. binding response (% of control), % at 10 µM. 3% of 1,700 active; in the data active = binding response below about 72% or above about 130%; inactive = in between;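 also: Galphao activated as GDP AlF4 complex before binding bead RGS8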
RGS7-Gao confirm = RGS7-Galphao interaction regulation, single point confirmation; shares compounds with RGS16-Gao; AID 1837; response (percent of control binding), % at 10 µM; bead-based flow cytometry RGS7-Galphao binding; actives lie on both sides; 7.8% of 1,700 active; in the data active = response below about 75% or above about 130%; inactive = in between;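 also: fluorescent Galphao activated with GDP and aluminum fluoride binding bead-coupled RGS7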
RGS16-Gao conf = RGS16-Galphao interaction regulation, single point confirmation; shares compounds with RGS16-Gao; AID 1838; bead-based flow cytometry, RGS16-Galphao binding; actives lie on both sides; 4% of 1,700 active; response (% of control binding), % at 10 µM; in the data active = response below about 74% or above about 130%; inactive = in between;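 also: Galphao activated as the GDP aluminium fluoride complex binding bead-coupled RGS16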
RGS4-Gao confirm = confirmation of regulators of human RGS4-Galphao interaction | binding response (% of control), % at 10 µM | 4% of 1,700 active | shares compounds with RGS16-Gao | RGS4-Galphao binding, multiplexed bead flow cytometry; actives lie on both sides | AID 1840; in the data active = binding response below about 74% or above about 130%; inactive = in between
RGS19-Gao single = RGS19-Galphao interaction regulation, single point confirmation | bead-based flow cytometry RGS19-Galphao binding; actives lie on both sides | 5% of 1,700 active | AID 1841 | response (percent of control binding), % at 10 µM | shares compounds with RGS16-Gao; in the data active = response below about 50% or above about 160%; inactive = in between
Large screens that a line does not name were inactive (follow-up assays come after a bar, where shown); [ ] = another dose, or the depositor's remark. Unless noted, no rule for the calls is given here.

CC1CCCC(NC(=O)COC(=O)Cc2cn3ccsc3n2)C1C (stereo not drawn)	RGS8-Gao reg 3.7, RGS7-Gao reg -19, RGS16-Gao -64, RGS4-Gao reg -58 (no result: Avidin fluor) | Biotin-avidin inactive | RGS8-Gao single inactive | RGS7-Gao confirm inactive | RGS16-Gao conf inactive | RGS4-Gao confirm inactive | RGS19-Gao single inactive
COc1ccc(/C=C(/CC(=O)NCc2ccc(Cl)cc2)c2nc3ccccc3s2)cc1	none
Cc1nn(C(C)C(=O)NCCCc2ccccc2)c(=O)c2cc3occc3n12 (stereo not drawn)	none (no result: RGS8-Gao reg) | Biotin-avidin inactive | RGS8-Gao single inactive | RGS7-Gao confirm inactive | RGS16-Gao conf inactive | RGS4-Gao confirm inactive | RGS19-Gao single inactive
Cc1cccc(C(=O)N/N=C2/SCC(=O)N2Cc2ccccc2)c1	none
O=C(N1CCN(Cc2ccccc2)CC1)C12CC3CC(CC(C3)C1)C2	none (no result: RGS8-Gao reg, RGS7-Gao reg, RGS16-Gao, Avidin fluor, RGS4-Gao reg) | Biotin-avidin inactive | RGS8-Gao single inactive | RGS7-Gao confirm inactive | RGS16-Gao conf inactive | RGS4-Gao confirm inactive | RGS19-Gao single inactive
Cc1ccc2sc(-c3ccc(NC(=O)/C=C\C(=O)O)cc3)nc2c1	none
CC(C)CNC(=O)c1cccc(NC(=O)COc2cccc([N+](=O)[O-])c2)c1	none
Cn1ccnc1SCC(=O)Nc1cccc2ccccc12	none
Cc1cc(C)nc(N2CCCC(C(=O)NCc3ccccc3F)C2)n1 (stereo not drawn)	none
COc1cc(OC)c(/C=N/NC(=O)c2ccc(Cn3nc([N+](=O)[O-])cc3C)cc2)c(OC)c1	RGS7-Gao reg inconclusive (no result: GSH fluor)
O=C1c2ccccc2C(=O)N1CCN1CCOCC1	RGS7-Gao reg 259[activator], Avidin fluor 233 | RGS4-Gao HTS 92
COC(=O)c1cc(C(=O)Nc2ccc(C)cn2)cc([N+](=O)[O-])c1	none (no result: RGS8-Gao reg, RGS7-Gao reg, RGS16-Gao, Avidin fluor, RGS4-Gao reg) | Biotin-avidin inactive | RGS8-Gao single inactive | RGS7-Gao confirm 75 | RGS16-Gao conf inactive | RGS4-Gao confirm inactive | RGS19-Gao single inactive
Cc1ccc(C)c(NC(=S)N/N=C2\CCc3ccccc32)c1	RGS7-Gao reg inconclusive, RGS4-Gao reg 45 (no result: GSH fluor) | Biotin-avidin inactive | RGS8-Gao single inactive | RGS7-Gao confirm inactive | RGS16-Gao conf inactive | RGS4-Gao confirm inactive | RGS19-Gao single inactive
O=c1[nH]c(=O)n(Cc2ccccc2)c2c1C(C(F)(F)F)(C(F)(F)F)N=C(c1ccco1)N2	RGS8-Gao reg 55.9, RGS7-Gao reg 45.4, RGS4-Gao reg 49.1 | Biotin-avidin inactive | RGS8-Gao single inactive | RGS7-Gao confirm inactive | RGS16-Gao conf inactive | RGS4-Gao confirm inactive | RGS19-Gao single inactive
CN(C)CCOC(=O)CCCCCCCCC(=O)OCCN(C)C	RGS7-Gao reg inconclusive (no result: GSH fluor)
CCCOC(=O)c1ccc(NC(=O)COC)cc1	none
CC(C)(C)N1CCC1CN (stereo not drawn)	RGS7-Gao reg inconclusive (no result: GSH fluor)
CN1CCN(Cc2oc(CO)cc(=O)c2O)CC1	none
Cc1cccc(-c2nc3c(c(=O)c4ccccc4n3C)c(=O)n2-c2ccccc2)c1	RGS7-Gao reg inconclusive (no result: GSH fluor)
CC(=O)Nc1ccccc1C(=O)C(=O)Nc1ccc(C)c(C)c1	RGS16-Gao 251[activator] | RGS4-Gao HTS 110 | Biotin-avidin inactive | RGS8-Gao single inactive | RGS7-Gao confirm inactive | RGS16-Gao conf inactive | RGS4-Gao confirm inactive | RGS19-Gao single inactive
C=CCN(CC(=O)NCc1ccccc1)C(=O)c1csnn1	none (no result: RGS8-Gao reg, RGS7-Gao reg, RGS16-Gao, Avidin fluor, RGS4-Gao reg) | Biotin-avidin inactive | RGS8-Gao single inactive | RGS7-Gao confirm inactive | RGS16-Gao conf inactive | RGS4-Gao confirm inactive | RGS19-Gao single inactive
O=C(O)CSc1nc2ccccc2o1	none
CC1(C)Cc2cccc(OCC(=O)Nc3cc(C(F)(F)F)ccc3N3CCOCC3)c2O1	RGS7-Gao reg 226[activator], Avidin fluor 141 | RGS4-Gao HTS 118 | Biotin-avidin inactive | RGS8-Gao single inactive | RGS7-Gao confirm inactive | RGS16-Gao conf inactive | RGS4-Gao confirm inactive | RGS19-Gao single inactive
OCc1nc2ccccc2n1CCCOc1ccc(Br)cc1	RGS8-Gao reg 7.0, RGS7-Gao reg 1.2, RGS16-Gao -3.6, RGS4-Gao reg -3.9 | Biotin-avidin inactive | RGS8-Gao single inactive | RGS7-Gao confirm inactive | RGS16-Gao conf inactive | RGS4-Gao confirm inactive | RGS19-Gao single inactive
COc1ccccc1N1CCN(S(=O)(=O)c2ccc3c4c(cccc24)C(=O)N3C)CC1	RGS8-Gao reg 15.6, RGS7-Gao reg -3.9, RGS16-Gao -18.9, RGS4-Gao reg -21.1 | Biotin-avidin inactive | RGS8-Gao single inactive | RGS7-Gao confirm inactive | RGS16-Gao conf inactive | RGS4-Gao confirm inactive | RGS19-Gao single inactive
COc1c(C(CC(C)C)OC(C)=O)ccc2c1C(=O)OCc1cc(C)cc(O)c1O2 (stereo not drawn)	RGS7-Gao reg inconclusive (no result: GSH fluor)
O=C(CN1CCN(c2ccccc2O)CC1)NC(c1ccccc1)c1ccccc1	RGS16-Gao 243.7[activator] | RGS4-Gao HTS 114.4 | Biotin-avidin inactive | RGS8-Gao single inactive | RGS7-Gao confirm inactive | RGS16-Gao conf inactive | RGS4-Gao confirm inactive | RGS19-Gao single inactive
O=c1[nH]c(=O)n(Cc2ccco2)c2c1C(C(F)(F)F)(C(F)(F)F)N=C(c1ccc(F)cc1)N2	none
CCOC(=O)C1CCCN(C(=O)c2cc(-c3ccc(F)cc3)nc3ccccc23)C1 (stereo not drawn)	none
COc1ccc(NC(=S)NC2CCCCCC2)c(OC)c1	RGS16-Gao 21.9 | RGS4-Gao HTS 103.4 | Biotin-avidin inactive | RGS8-Gao single inactive | RGS7-Gao confirm inactive | RGS16-Gao conf inactive | RGS4-Gao confirm inactive | RGS19-Gao single inactive
COc1ccccc1-n1c(-c2cn(C)nc2C)n[nH]c1=S	RGS16-Gao 13 | RGS4-Gao HTS 93 | Biotin-avidin inactive | RGS8-Gao single inactive | RGS7-Gao confirm inactive | RGS16-Gao conf inactive | RGS4-Gao confirm inactive | RGS19-Gao single inactive
CC(OC(=O)c1cc2sccc2n1C)C(=O)NCC1CCCO1 (stereo not drawn)	none

Bioassay records: PubChem, NMMLSC
